# Measurements as given in PubChem BioAssay (NCI).
# About 79,000 compounds went through this panel and 15% of them were active in at least one assay; those are over-represented in the sample as a whole. Unmarked numbers belong to inactive results. Activity calls are given as the source filed them. Cut-off read from the data, not from the text of the source: active = growth inhibition above about 70%; inactive = the rest.
# Tests used:
# [1] = NCI Yeast Anticancer Drug Screen. Data for the rad50 strain (AID 155);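 note: 0% = growth of vehicle-only cultures of the same strain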; conditions: S. cerevisiae rad50 strain growth inhibition, hits give high values
# Outline: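 Relative growth inhibition (compound vs vehicle) was measured in yeast with a defined repair-gene alteration.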
# [2] = NCI Yeast Anticancer Drug Screen. Data for the mec2-1 strain (AID 157); conditions: S. cerevisiae mec2-1 strain, hits give high values
# Outline: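 Test agents were screened against the mec2-1 yeast strain, with defined DNA repair or cell cycle alteration. Growth was scored as inhibition against vehicle-only controls.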
# [3] = NCI Yeast Anticancer Drug Screen. Data for the sgs1 mgt1 strain (AID 161);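 note: 0% = growth of cultures given vehicle only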; conditions: S. cerevisiae sgs1 mgt1 strain, hits give high values
# Outline: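 Inhibition of yeast growth, normalised to vehicle-treated controls, is reported for a strain bearing genetic alterations in DNA damage repair.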
# [4] = NCI Yeast Anticancer Drug Screen. Data for the cln2 rad14 strain (AID 165);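 note: 0% = growth equal to vehicle treated cultures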; conditions: S. cerevisiae cln2 rad14 strain, hits give high values
# Outline: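 Growth of compound-exposed yeast (cln2 rad14 genotype) measured and expressed as inhibition relative to vehicle.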
# [5] = NCI Yeast Anticancer Drug Screen. Data for the bub3 strain (AID 167); conditions: S. cerevisiae bub3 mutant strain, hits give high values
# Outline: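 Screening used yeast with an engineered genetic alteration affecting cell cycle control. Compound-exposed cultures were compared with vehicle cultures, and reduced growth was taken as inhibition.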
# [6] = NCI Yeast Anticancer Drug Screen. Data for the mlh1 rad18 strain (AID 175); conditions: S. cerevisiae mlh1 rad18 strain growth inhibition, hits give high values
# Outline: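 In this whole-cell yeast screen, a strain with altered DNA damage repair is challenged with compound, and its growth is measured against matched vehicle-treated controls.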
# [7] = at 5.0 µM (retest, dose inferred, filed as 0.5)
# [8] = at 50.0 µM (retest, dose inferred, filed as 5.0)
Compound,"growth inhibition [1, 7]","growth inhibition [1, 8]",growth inhibition ([1]; at 50.0 µM),"growth inhibition [2, 7]","growth inhibition [2, 8]",growth inhibition ([2]; at 50.0 µM),"growth inhibition [3, 7]","growth inhibition [3, 8]",growth inhibition ([3]; at 50.0 µM),"growth inhibition [4, 7]","growth inhibition [4, 8]",growth inhibition ([4]; at 50.0 µM),"growth inhibition [5, 7]","growth inhibition [5, 8]",growth inhibition ([5]; at 50.0 µM),"growth inhibition [6, 7]","growth inhibition [6, 8]",growth inhibition ([6]; at 50.0 µM)
CCNc1cc(N)[n+](CC)c2n[nH]c(/N=C/c3cc(Cl)cc(Cl)c3O)c12,37%,80% (active),88% (active),26%,77% (active),87.5% (active),41%,98% (active),89.8% (active),63%,98% (active),79.9% (active),87% (active),97% (active),90.3% (active),37%,78% (active),88.2% (active)
O=C1N(Cc2ccccc2)CC1(c1ccccc1)C1CCCCC1O (configuration not stated),-1%,96% (active),-18.1%,-5%,49%,7.8%,-3%,82% (active),35.5%,-8%,84% (active),6.9%,-2%,93% (active),65.6%,-2%,93% (active),4.1%
Cc1c(Cl)ccc2c(C(O)CNCc3ccccc3)cc(-c3ccc(Cl)cc3)nc12 (configuration not stated),44%,95% (active),98.5% (active),58%,95% (active),91% (active),66%,92% (active),97.1% (active),17%,94% (active),93.8% (active),26%,95% (active),12.1%,59%,95% (active),96.5% (active)
O=C(O)C(Cc1ccc(O)cc1)NC(=O)N(c1ccccc1)c1ccccc1 (configuration not stated),0%,38%,17.2%,-11%,52%,25.1%,-205%,79% (active),30.8%,3%,39%,61.6%,2%,28%,19%,-4%,74% (active),28.5%
CC(C)CCCC(C)C1CCC2(C)C3=CCC4C(C)(CCC(O)C4(C)C)C3=CCC12C (configuration not stated),0%,83% (active),89% (active),-18%,94% (active),73% (active),11%,95% (active),98% (active),-8%,84% (active),97.7% (active),-6%,95% (active),93.3% (active),21%,97% (active),90.8% (active)
CCc1ccc(/C=C/c2ccc([N+](=O)[O-])cc2)nc1,0%,68%,62.2%,-5%,41%,40.6%,-5%,42%,33.5%,6%,39%,7.1%,-5%,-8%,45.9%,3%,44%,69.5%
CCCC(=O)OCc1cc(=O)n(C)c2c3c4c(cc12)c(C)cc(=O)n4CO3,86% (active),99% (active),25%,58%,100% (active),-11.2%,79% (active),100% (active),22.8%,63%,99% (active),13.6%,84% (active),98% (active),-11%,83% (active),99% (active),22.4%
CCOCCOC(=O)c1cc([N+](=O)[O-])cc([N+](=O)[O-])c1,-4%,94% (active),60.2%,-5%,98% (active),66.3%,-3%,93% (active),53.8%,-3%,41%,-1.5%,-8%,94% (active),91.7% (active),2%,98% (active),95.9% (active)
O=C(O)COc1ccccc1C(=O)O,0%,-3%,4.55%,-2%,-3%,29.4%,1%,0%,-1.95%,-2%,2%,23.8%,-5%,-5%,11.6%,1%,-1%,5.7%
